Data on one sequence can be found in PMC7862700, “An all-to-all approach to the identification of sequence-specific readers for epigenetic DNA modifications on cytosine”.

Common to all, as to test: DAPPL (digital affinity profiling via proximity ligation, sequencing); 10 mM Tris-HCl pH 7.5, 50 mM NaCl, 1 mM DTT, 4% glycerol, room temperature, 30 min; GST-TFs on glutathione beads, 16-mer random dsDNA library, 0.1% formaldehyde crosslink after washing; high values mean tight binding
For one experiment, the target named is T1, FEV (Homo sapiens, UniProt Q99581 1-238).
T1 sequence: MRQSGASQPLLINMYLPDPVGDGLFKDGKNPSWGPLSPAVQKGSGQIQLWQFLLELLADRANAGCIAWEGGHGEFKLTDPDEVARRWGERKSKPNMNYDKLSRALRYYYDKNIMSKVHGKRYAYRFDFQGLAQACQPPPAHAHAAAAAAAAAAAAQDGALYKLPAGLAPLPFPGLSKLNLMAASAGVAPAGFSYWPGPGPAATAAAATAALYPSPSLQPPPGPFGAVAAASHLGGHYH
As to conditions: protein: recombinant; tags: N-terminal GST; dsDNA, one strand shown. The essentials:
(§1)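 GST fusions of human transcription factors were expressed in yeast and captured with glutathione beads. Once given DNA barcodes and pooled alongside a tag-only sample, they were incubated for 30 min at room temperature with 200 nmole of a random double-stranded 16-mer DNA library in Tris/NaCl/DTT/glycerol buffer, then washed, crosslinked (0.1% formaldehyde), proximity-ligated, PCR-amplified and sequenced on an Illumina NextSeq500. The binding signal of each hexamer is its read frequency for a factor divided by its frequency for the tag-only sample.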

The next experiment deals with ETV5 (Homo sapiens, UniProt P41161 1-510). As to conditions: protein: recombinant; tags: N-terminal GST; dsDNA, one strand shown. The essentials:
as §1

The target of the next experiment is HSF1 (Homo sapiens, UniProt Q00613 1-529). As to conditions: protein: recombinant; tags: N-terminal GST; chain copies: 3; dsDNA, one strand shown. In outline: as §1
Another experiment has as its target T2, SPIC (Homo sapiens, UniProt Q8N5J4 1-248).
T2 sequence: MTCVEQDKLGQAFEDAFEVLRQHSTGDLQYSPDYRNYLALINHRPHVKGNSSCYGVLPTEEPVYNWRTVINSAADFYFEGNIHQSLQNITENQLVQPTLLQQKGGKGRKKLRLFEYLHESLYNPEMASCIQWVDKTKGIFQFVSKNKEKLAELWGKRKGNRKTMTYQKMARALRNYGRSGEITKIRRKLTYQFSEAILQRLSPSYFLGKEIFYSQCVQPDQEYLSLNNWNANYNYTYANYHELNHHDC
As to conditions: protein: recombinant; tags: N-terminal GST; dsDNA, one strand shown. In outline:
as §1

The next experiment has as its target ELF4 (Homo sapiens, UniProt Q99607 1-663). As to conditions: protein: recombinant; tags: N-terminal GST; dsDNA, one strand shown. In outline:
as §1

The target in a further experiment is T3, ELK4 (Homo sapiens, UniProt P28324-2 1-405).
T3 sequence: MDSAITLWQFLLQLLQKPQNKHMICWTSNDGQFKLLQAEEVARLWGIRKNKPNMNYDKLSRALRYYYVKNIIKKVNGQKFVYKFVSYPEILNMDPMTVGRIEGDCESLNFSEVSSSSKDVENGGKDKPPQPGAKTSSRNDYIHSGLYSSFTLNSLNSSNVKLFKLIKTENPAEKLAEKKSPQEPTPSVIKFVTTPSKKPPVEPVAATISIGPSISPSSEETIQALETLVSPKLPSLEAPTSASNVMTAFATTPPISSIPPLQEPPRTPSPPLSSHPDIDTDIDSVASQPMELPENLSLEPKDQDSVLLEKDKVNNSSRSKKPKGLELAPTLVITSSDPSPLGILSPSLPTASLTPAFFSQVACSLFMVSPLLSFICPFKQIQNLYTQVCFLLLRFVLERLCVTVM
As to conditions: protein: recombinant; tags: N-terminal GST; dsDNA, one strand shown. In outline: as §1

In a further experiment the target is T4, ETV2 (Homo sapiens, UniProt O00321 1-342).
T4 sequence: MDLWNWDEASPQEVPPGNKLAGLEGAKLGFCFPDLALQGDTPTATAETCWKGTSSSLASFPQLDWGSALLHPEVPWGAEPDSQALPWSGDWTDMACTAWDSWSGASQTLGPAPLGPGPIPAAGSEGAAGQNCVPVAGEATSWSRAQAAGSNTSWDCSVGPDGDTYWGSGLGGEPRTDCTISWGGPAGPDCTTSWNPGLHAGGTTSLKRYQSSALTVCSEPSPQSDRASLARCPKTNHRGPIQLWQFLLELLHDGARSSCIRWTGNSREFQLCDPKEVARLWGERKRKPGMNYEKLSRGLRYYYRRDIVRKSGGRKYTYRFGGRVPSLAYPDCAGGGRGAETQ
As to conditions: protein: recombinant; tags: N-terminal GST; dsDNA, one strand shown. In outline: as §1

The next experiment addresses T5, ELF3 (Homo sapiens, UniProt P78545 1-371).
T5 sequence: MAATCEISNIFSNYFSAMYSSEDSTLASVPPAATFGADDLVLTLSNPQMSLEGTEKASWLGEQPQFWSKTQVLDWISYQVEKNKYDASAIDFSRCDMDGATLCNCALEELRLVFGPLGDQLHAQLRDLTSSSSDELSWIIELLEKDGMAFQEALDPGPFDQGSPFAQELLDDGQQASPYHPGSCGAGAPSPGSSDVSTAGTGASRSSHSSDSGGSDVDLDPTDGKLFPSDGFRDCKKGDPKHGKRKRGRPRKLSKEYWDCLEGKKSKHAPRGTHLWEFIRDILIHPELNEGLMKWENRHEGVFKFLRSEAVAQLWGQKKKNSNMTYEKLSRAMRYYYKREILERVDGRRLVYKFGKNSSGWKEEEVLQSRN
As to conditions: protein: recombinant; tags: N-terminal GST; dsDNA, one strand shown. In outline: as §1

For a further experiment, the target named is CRX (Homo sapiens, UniProt O43186 1-299). As to conditions: protein: recombinant; tags: N-terminal GST; dsDNA, one strand shown. The essentials: as §1
The target in a further experiment is ETV1 (Homo sapiens, UniProt P50549 1-477). As to conditions: protein: recombinant; tags: N-terminal GST; dsDNA, one strand shown. In outline: as §1
A further experiment addresses T6, ERF (Homo sapiens, UniProt P50548 1-548).
T6 sequence: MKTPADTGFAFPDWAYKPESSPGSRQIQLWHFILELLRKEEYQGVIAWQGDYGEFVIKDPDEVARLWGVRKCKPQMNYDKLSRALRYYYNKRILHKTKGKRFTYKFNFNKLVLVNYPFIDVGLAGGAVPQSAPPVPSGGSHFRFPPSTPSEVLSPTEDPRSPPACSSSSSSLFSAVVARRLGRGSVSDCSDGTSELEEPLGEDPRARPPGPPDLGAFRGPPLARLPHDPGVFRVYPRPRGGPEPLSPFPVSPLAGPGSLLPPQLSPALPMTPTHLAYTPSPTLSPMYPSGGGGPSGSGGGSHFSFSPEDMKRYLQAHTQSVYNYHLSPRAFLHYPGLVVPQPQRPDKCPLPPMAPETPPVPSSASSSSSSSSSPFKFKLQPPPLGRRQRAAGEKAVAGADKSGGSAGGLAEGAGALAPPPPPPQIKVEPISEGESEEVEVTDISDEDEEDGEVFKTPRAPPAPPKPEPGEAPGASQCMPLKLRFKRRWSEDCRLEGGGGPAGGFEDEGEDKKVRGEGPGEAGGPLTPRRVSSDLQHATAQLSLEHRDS
As to conditions: protein: recombinant; tags: N-terminal GST; dsDNA, one strand shown. The essentials:
as §1

The target in a further experiment is T7, ETV3L (Homo sapiens, UniProt Q6ZN32 1-361).
T7 sequence: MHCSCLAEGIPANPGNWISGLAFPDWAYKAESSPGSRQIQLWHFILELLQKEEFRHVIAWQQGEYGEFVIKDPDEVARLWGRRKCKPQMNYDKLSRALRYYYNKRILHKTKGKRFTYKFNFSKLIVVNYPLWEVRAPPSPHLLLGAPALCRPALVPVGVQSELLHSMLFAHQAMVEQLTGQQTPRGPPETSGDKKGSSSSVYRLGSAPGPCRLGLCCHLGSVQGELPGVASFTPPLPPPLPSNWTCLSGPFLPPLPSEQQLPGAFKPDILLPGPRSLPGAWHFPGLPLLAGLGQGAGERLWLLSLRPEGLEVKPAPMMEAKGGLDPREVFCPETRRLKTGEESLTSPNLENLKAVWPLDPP
As to conditions: protein: recombinant; tags: N-terminal GST; dsDNA, one strand shown. In outline: as §1

Another experiment has as its target T8, ETS2 (Homo sapiens, UniProt P15036 1-469).
T8 sequence: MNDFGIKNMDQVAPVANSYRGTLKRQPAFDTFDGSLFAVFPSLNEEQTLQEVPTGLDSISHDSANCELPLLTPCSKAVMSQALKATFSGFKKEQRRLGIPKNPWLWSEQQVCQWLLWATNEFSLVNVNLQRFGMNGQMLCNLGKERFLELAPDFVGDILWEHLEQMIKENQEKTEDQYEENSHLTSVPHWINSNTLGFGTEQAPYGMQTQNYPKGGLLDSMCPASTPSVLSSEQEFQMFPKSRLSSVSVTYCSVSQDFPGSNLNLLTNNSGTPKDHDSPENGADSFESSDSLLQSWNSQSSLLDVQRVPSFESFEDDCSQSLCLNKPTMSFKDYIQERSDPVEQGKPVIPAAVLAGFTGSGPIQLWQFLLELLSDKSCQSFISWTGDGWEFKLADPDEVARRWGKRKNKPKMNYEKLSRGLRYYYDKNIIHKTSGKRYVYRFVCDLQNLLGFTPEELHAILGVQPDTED
As to conditions: protein: recombinant; tags: N-terminal GST; dsDNA, one strand shown. The essentials: as §1

A further experiment has as its target T9, SPDEF (Homo sapiens, UniProt O95238 1-335).
T9 sequence: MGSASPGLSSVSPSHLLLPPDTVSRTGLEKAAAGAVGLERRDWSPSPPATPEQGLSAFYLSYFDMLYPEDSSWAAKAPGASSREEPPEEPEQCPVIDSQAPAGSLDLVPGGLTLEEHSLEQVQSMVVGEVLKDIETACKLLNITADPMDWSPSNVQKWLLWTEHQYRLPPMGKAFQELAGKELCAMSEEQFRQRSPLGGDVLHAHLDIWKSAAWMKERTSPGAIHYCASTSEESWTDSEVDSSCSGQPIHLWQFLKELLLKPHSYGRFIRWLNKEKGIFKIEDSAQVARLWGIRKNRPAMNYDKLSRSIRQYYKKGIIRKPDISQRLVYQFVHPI
As to conditions: protein: recombinant; tags: N-terminal GST; dsDNA, one strand shown. In outline: as §1

The target in a further experiment is T10, ETV7 (Homo sapiens, UniProt Q9Y603 1-341).
T10 sequence: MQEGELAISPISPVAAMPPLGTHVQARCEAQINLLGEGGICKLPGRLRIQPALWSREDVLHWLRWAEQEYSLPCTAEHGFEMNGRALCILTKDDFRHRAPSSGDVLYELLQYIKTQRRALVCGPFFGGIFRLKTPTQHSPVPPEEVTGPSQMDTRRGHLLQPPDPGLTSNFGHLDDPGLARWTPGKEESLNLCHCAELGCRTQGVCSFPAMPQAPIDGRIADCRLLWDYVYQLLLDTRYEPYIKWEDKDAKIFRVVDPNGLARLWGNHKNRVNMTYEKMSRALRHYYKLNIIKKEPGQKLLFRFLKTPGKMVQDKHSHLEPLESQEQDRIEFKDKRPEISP
As to conditions: protein: recombinant; tags: N-terminal GST; dsDNA, one strand shown. In outline:
as §1

For another experiment, the target named is T11, ELF5 (Homo sapiens, UniProt Q9UKW6-2 1-255).
T11 sequence: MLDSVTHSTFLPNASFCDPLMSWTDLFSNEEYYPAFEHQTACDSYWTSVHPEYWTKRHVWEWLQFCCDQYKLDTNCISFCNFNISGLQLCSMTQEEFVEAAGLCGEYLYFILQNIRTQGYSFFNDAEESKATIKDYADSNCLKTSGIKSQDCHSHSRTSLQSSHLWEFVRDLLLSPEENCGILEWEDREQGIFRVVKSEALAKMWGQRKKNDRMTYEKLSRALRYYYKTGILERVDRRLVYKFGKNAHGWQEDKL
As to conditions: protein: recombinant; tags: N-terminal GST; dsDNA, one strand shown. The essentials:
as §1

The next experiment addresses T12, ETV3 (Homo sapiens, UniProt P41162-2 1-143).
T12 sequence: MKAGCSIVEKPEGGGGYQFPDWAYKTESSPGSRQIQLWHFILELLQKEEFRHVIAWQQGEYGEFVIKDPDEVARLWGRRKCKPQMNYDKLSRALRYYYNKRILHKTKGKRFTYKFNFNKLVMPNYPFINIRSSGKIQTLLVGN
As to conditions: protein: recombinant; tags: N-terminal GST; dsDNA, one strand shown. In outline:
as §1

Another experiment concerns the target ETV6 (Homo sapiens, UniProt P41212 1-452). As to conditions: protein: recombinant; tags: N-terminal GST; dsDNA, one strand shown. The essentials:
as §1

ELF4, sequence (Q99607 whole entry): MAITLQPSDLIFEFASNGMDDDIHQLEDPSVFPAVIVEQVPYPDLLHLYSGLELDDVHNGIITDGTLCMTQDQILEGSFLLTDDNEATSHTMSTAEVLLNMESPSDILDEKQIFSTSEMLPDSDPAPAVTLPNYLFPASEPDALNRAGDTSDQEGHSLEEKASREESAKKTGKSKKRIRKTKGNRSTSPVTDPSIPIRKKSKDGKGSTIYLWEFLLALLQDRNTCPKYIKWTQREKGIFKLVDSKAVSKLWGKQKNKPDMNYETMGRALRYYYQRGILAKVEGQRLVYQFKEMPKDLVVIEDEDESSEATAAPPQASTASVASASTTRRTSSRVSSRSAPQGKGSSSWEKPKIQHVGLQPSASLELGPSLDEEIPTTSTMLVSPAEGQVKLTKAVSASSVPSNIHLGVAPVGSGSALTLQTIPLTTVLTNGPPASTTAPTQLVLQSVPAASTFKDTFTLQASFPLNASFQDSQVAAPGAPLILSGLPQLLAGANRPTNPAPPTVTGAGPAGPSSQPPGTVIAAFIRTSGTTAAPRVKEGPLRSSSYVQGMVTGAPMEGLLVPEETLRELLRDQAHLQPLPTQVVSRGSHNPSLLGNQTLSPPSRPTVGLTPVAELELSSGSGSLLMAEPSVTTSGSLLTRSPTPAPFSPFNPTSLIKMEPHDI
HSF1, sequence (Q00613 whole entry): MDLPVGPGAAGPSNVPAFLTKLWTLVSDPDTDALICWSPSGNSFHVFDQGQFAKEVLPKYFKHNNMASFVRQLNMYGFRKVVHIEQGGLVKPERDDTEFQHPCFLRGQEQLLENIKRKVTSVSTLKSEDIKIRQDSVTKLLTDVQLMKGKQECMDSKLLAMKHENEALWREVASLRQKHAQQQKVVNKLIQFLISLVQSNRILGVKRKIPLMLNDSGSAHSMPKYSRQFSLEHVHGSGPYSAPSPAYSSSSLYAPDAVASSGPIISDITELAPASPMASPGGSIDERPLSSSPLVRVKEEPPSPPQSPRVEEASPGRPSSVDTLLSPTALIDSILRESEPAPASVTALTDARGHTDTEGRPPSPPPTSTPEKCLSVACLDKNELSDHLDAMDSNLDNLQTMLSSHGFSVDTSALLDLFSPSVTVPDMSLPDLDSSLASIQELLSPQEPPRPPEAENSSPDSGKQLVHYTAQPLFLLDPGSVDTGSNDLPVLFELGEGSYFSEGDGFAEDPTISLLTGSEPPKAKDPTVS
CRX, sequence (O43186 whole entry): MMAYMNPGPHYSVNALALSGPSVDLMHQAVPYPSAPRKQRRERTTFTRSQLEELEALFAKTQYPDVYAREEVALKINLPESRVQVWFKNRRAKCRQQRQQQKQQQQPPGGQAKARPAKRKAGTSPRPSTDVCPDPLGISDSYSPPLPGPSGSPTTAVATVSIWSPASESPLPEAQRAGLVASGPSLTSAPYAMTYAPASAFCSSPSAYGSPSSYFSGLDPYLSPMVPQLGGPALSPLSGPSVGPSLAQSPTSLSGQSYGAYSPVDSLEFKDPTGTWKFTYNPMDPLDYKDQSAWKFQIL
ETV5, sequence (P41161 whole entry): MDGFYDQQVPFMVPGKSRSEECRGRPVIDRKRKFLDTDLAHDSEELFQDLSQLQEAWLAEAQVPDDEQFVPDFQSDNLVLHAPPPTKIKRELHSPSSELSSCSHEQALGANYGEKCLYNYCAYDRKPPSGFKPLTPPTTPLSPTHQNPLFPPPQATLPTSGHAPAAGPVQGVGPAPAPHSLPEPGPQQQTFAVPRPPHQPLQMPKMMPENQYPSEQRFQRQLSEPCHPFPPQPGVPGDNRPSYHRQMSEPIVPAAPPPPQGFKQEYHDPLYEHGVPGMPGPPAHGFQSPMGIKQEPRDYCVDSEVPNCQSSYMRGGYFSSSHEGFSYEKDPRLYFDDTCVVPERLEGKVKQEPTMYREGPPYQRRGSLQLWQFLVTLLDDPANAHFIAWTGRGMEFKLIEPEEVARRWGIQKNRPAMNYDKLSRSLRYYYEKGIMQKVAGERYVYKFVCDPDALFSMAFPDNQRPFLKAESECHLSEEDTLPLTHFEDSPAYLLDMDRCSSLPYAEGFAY
ETV1, sequence (P50549 whole entry): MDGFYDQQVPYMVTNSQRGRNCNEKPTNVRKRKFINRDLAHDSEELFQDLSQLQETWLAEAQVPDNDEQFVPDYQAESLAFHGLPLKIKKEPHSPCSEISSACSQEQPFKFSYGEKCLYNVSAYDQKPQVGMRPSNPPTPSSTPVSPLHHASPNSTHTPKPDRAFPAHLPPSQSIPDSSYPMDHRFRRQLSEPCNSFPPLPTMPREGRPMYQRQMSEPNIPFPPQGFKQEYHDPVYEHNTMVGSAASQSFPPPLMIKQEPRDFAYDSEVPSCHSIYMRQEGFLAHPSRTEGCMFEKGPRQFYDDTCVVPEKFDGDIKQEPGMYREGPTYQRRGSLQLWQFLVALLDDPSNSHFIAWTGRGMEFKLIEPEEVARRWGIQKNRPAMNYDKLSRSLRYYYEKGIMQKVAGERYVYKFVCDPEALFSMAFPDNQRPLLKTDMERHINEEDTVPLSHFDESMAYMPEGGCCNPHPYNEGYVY
ETV6, sequence (P41212 whole entry): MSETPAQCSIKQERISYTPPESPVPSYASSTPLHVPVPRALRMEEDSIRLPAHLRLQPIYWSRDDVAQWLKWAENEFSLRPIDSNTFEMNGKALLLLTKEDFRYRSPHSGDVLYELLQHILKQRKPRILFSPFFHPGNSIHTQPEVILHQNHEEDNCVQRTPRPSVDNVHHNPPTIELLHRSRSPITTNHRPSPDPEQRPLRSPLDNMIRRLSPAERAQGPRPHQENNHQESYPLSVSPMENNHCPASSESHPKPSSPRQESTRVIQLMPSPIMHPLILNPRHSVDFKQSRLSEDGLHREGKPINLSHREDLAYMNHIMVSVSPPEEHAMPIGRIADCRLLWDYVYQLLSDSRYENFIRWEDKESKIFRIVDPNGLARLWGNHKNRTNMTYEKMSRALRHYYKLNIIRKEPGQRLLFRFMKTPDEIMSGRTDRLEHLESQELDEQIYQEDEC

As for TAATCT, the binding signal with FEV is 1.3 fold enrichment (6-mer frequency, TF over GST control); with ETV5, 1.44 fold enrichment (6-mer frequency, TF over GST control); with HSF1, 3.55 fold enrichment (6-mer frequency, TF over GST control); with SPIC, 1.3 fold enrichment (6-mer frequency, TF over GST control); with ELF4, 1.51 fold enrichment (6-mer frequency, TF over GST control); with ELK4, 1.4 fold enrichment (6-mer frequency, TF over GST control). Also, the binding signal is 1.34 fold enrichment (6-mer frequency, TF over GST control) with ETV2; 1.57 fold enrichment (6-mer frequency, TF over GST control) with ELF3; 5.78 fold enrichment (6-mer frequency, TF over GST control) with CRX; 1.52 fold enrichment (6-mer frequency, TF over GST control) in the experiment with ETV1; 1.39 fold enrichment (6-mer frequency, TF over GST control) in the experiment with ERF; 1.32 fold enrichment (6-mer frequency, TF over GST control) with ETV3L. Further, the binding signal in the experiment with ETS2 is 1.43 fold enrichment (6-mer frequency, TF over GST control); with SPDEF, 1.34 fold enrichment (6-mer frequency, TF over GST control); in the experiment with ETV7 it was 1.5 fold enrichment (6-mer frequency, TF over GST control); with ELF5 it was 1.46 fold enrichment (6-mer frequency, TF over GST control); with ETV3, 1.28 fold enrichment (6-mer frequency, TF over GST control); with ETV6 it was 1.37 fold enrichment (6-mer frequency, TF over GST control).
